APOBEC3G inh: blocks human APOBEC3G single-stranded DNA deamination. inhibition, % at 20 µM. AID 493012. 0.28% of 330,000 active. Q9HC16. recombinant A3G, ssDNA deamination FAM/TAMRA fluorescence;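 active = inhibition of at least 40% at 20 µM, with no more than 30% in the related APOBEC3A deaminase screen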
Target sequence (Q9HC16 whole entry, looked up): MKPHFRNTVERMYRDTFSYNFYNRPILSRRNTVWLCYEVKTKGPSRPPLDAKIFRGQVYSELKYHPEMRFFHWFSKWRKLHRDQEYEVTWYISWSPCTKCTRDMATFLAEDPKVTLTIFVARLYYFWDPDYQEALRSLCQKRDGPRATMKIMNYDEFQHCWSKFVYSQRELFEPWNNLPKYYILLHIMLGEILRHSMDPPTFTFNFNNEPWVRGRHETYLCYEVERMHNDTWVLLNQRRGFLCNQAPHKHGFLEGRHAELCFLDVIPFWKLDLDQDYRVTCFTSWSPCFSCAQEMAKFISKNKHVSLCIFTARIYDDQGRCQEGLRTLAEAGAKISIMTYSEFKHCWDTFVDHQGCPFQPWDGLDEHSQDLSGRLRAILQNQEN
A3A deaminase: blocks human APOBEC3A ssDNA deamination; AID 493011; recombinant A3A, FAM/TAMRA ssDNA deamination fluorescence; 0.41% of 330,000 active; P31941; inhibition, % at 20 µM;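 active = at least 40% inhibition at 20 µM here, with at most 30% in a related deaminase screen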
Target sequence (P31941 whole entry, looked up): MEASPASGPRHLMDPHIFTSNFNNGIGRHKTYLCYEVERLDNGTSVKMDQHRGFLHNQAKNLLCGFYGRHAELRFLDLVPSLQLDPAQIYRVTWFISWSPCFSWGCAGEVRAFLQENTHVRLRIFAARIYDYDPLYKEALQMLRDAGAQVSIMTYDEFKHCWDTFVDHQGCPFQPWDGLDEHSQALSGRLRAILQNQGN
CR mimetic SO: yeast age-related superoxide inhibition as caloric restriction mimetic. superoxide response (% of plate mean), % at 10 µM. S. cerevisiae aged cells, superoxide DHE fluorescence; active compounds read low. 0.18% of 330,000 active. AID 2690;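 active = superoxide response under a set limit, about three screen SD below normal, cut at about 65% in these data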;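 note: yeast aged for seven days with compound at 30 °C before DHE staining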
M18AAP inhibitor: PfM18AAP enzyme inhibition | recombinant PfM18AAP, H-Glu-NHMec fluorogenic cleavage | inhibition, % at 7.35 µM | 1.2% of 290,000 active | AID 1822;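 active = inhibition above the campaign mean inhibition over all tested compounds plus 3 SD, cut at about 28% in these data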
PfGluPho inh: PfG6PD (Plasmodium falciparum) enzyme inhibition. PfGluPho enzyme, NADPH resazurin-diaphorase fluorescence. inhibition, % at 20 µM. 0.78% of 350,000 active. AID 504690;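 active = inhibition reaching at least a set limit at 20 µM in the primary screen, cut at about 59% in these data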
Large screens that a line does not name were inactive. Compounds with a hit are over-represented: about 2.4% of the library has one in this group of screens.

Cc1ccc(NC2=NC3(CCCC3)N=C(N)N2)c(C)c1	CR mimetic SO 62
COc1cccc(-c2ccc(-c3noc(-c4ccccc4F)n3)c(OC)n2)c1	none
CCCCn1c(N)c(N(CC(C)C)C(=O)CSc2nnc(C)n2-c2ccc(OC)cc2)c(=O)[nH]c1=O	none (no result: M18AAP inhibitor)
CCCCC1=CC2=CC(=O)C(C)(OC(=O)CC)C(=O)C2=CN1Cc1ccco1 (stereo unspecified)	none (no result: M18AAP inhibitor)
Cc1cccc(C)c1NC(=O)CNC(=O)C1CC(=O)N(Cc2ccccc2)C1 (stereo unspecified)	none (no result: M18AAP inhibitor)
O=C(O)C1CCCC2CN3CCc4c([nH]c5ccccc45)C3C(O)C21 (stereo unspecified)	M18AAP inhibitor 28
Cc1sc(N)c(C#N)c1C	M18AAP inhibitor 37
Oc1cccc2ccc(/C=C/c3ccccc3Br)nc12	none
COc1cc(O)c2c(c1)OC(c1ccc(O)cc1)CC2=O (stereo unspecified)	none
O=C(COc1ccccc1Cl)NCCCNC(=O)c1ccco1	none
CCN(C(=O)CSc1nc2cc(S(=O)(=O)N(CC)CC)ccc2o1)C1CCS(=O)(=O)C1 (stereo unspecified)	M18AAP inhibitor 28
CCOc1ccc(C(=S)N2CCCC2)c(OCC)c1	M18AAP inhibitor 30
C#CCOCCOCCOCCNc1nc(N2CCN(C(=O)CCCCCCCCCCNC(=O)[C@H](CCCCN)n3cc(CCCC(=O)O)nn3)CC2)nc(N2CCN(C(=O)CCCCCCCCCCNC(=O)[C@H](CCCN=C(N)N)n3cc(C[C@@H](C)CC)nn3)CC2)n1	none (no result: M18AAP inhibitor)
CC(C)C(=O)NC(c1ccco1)c1ccc2cccnc2c1O (stereo unspecified)	M18AAP inhibitor 30
CC1CCN(S(=O)(=O)c2nnc(NC(=O)c3cccc([N+](=O)[O-])c3)s2)CC1	PfGluPho inh 113
N=C1/C(=C/c2coc3ccccc3c2=O)C(=O)N=C2SC(c3ccco3)=NN12	M18AAP inhibitor 29
O=C1C(=O)N(CCN2CCOCC2)C(c2ccccc2F)/C1=C(\O)c1ccc(S(=O)(=O)N2CCOCC2)cc1 (stereo unspecified)	none
COc1ccccc1C(=O)COC(=O)C1CCN(S(=O)(=O)c2ccccc2)CC1	none (no result: APOBEC3G inh, A3A deaminase, CR mimetic SO, M18AAP inhibitor)
Cc1ccc(C)c(S(=O)(=O)/N=C2\C=C(NS(=O)(=O)c3ccccc3)C(=O)c3ccccc32)c1	none
Oc1ccc(/C=N/Nc2ncnc3c2ncn3Cc2ccccc2)cc1O	M18AAP inhibitor 39
Cc1ccn2cc(-c3cccc(S(=O)(=O)N4CCCC4)c3)nc2c1	none
COc1ccc(NC(=O)CSc2ncccn2)cc1S(=O)(=O)N1CCCCC1	none (no result: M18AAP inhibitor)
CC(=O)NC12CC3CC(C1)CC(C(=O)N1CCN(c4ncccn4)CC1)(C3)C2	none
O=C1CCC/C(=N/NC(=O)c2ccc(NS(=O)(=O)c3cccs3)cc2)C1	none
C/C(=N\S(=O)(=O)c1ccc(C)cc1)Nc1cc(C(C)C)c(O)cc1C	M18AAP inhibitor 29
CCN(C(=O)CCc1nnc2ccc(NCc3ccco3)nn12)c1ccccc1	M18AAP inhibitor 29
COc1cccc(-n2sc3c(c2=S)-c2cc(OC)ccc2NC3(C)C)c1	none
CCCCn1[nH]c(-c2ccccc2)cc1=O	M18AAP inhibitor 30
O=C(c1cccc([N+](=O)[O-])c1)N1CCCC(C(=O)N2CCc3ccccc3C2)C1 (stereo unspecified)	none
COc1ccccc1-[n+]1c(C)cc(/C=C2\Sc3ccccc3N2C)cc1C	M18AAP inhibitor 48
CCOc1ccccc1NC(=O)CSc1nnc(CNC(=O)c2cc(OC)c(OC)c(OC)c2)o1	none
CCc1ccc(N=C2NC(=O)/C(=C/c3cc(OC)c(O)c(OC)c3)S2)cc1	M18AAP inhibitor 28
CC(=O)Nc1nc(C)c(-c2csc(Nc3ccc(O)cc3)n2)s1	M18AAP inhibitor 28
CNC(=S)/N=C(\Nc1ccc(C)cc1)c1ccccc1	M18AAP inhibitor 30
CSc1ccccc1NC(=O)CN(C)C(=O)C1CCN(C(=O)Nc2ccccc2)CC1	none (no result: M18AAP inhibitor)
O=c1cc(CO)oc(CN2CCN(c3cccc(C(F)(F)F)c3)CC2)c1O	M18AAP inhibitor 29
Cc1ccc(C)c(/C=N/n2cc(-c3ccccc3)[nH]c2=S)c1	M18AAP inhibitor 29
Cc1ccc2oc(=O)c(/C=C(\O)c3sc(C)nc3C)nc2c1	M18AAP inhibitor 29
Cc1cc(C(=O)COc2ccc(F)cc2Br)c(C)n1C1CC1	none (no result: CR mimetic SO, M18AAP inhibitor)
COc1oc(C(=O)NC2CCCCC2)c(-c2ccc(Cl)cc2)c1S(=O)(=O)c1ccccc1	none (no result: APOBEC3G inh, A3A deaminase, CR mimetic SO, M18AAP inhibitor)
Cc1ccc2c(c1)C(=O)C(=O)N2CCOc1ccccc1	M18AAP inhibitor 39
COCc1c(C(=O)OCC(=O)NCCc2ccc(S(N)(=O)=O)cc2)oc2ccccc12	CR mimetic SO 65 (no result: M18AAP inhibitor)
NS(=O)(=O)c1ccc(NC(=S)N2CCN(c3cccc(Cl)c3)CC2)cc1	M18AAP inhibitor 29
O=C1C(=O)N(CCCN2CCOCC2)C(c2ccc([N+](=O)[O-])cc2)/C1=C(/O)c1ccc2c(c1)OCO2 (stereo unspecified)	M18AAP inhibitor 31
CCC(=O)c1ccccc1OCCN1CCN(CC)CC1	M18AAP inhibitor 31
Cc1sc(NC(=O)COc2ccccc2)c(C#N)c1-c1ccccc1	none
S=C(Nc1cccc(Cl)c1)Nc1cccc2cnccc12	PfGluPho inh 95 (no result: APOBEC3G inh, A3A deaminase)
C=CCn1c(CSCc2ccc(F)cc2)n[nH]c1=S	none
O=C(CCSc1ccccn1)c1ccccc1	M18AAP inhibitor 55
Cc1ccccc1N1C(=O)CC(Nc2ccc3c(c2)OCO3)C1=O (stereo unspecified)	M18AAP inhibitor 30
CC1(C)CC(=O)C=C(NNC(=O)c2ccccc2)C1	M18AAP inhibitor 41
COc1cccc(-c2c(C(=O)N/N=C/c3cccs3)nnn2-c2nonc2N)c1	PfGluPho inh 59
CCc1ccc2[nH]c(=O)c(C(c3nnnn3CCOC)N3CCN(c4ccc(F)cc4)CC3)cc2c1 (stereo unspecified)	none
Cc1cc2c(N=O)c(NO)ccc2[nH]1	PfGluPho inh 70
Cn1c(Cc2ccccc2)n[nH]c1=S	M18AAP inhibitor 30
COc1ccc(C)cc1NCc1cc(=O)oc2cc(-c3ccccc3)c(O)cc12	none
CCNc1nc(SCC(N)=O)nc2sc3c(c12)CCN(C)C3	M18AAP inhibitor 29 (no result: CR mimetic SO)
C#CCOCCOCCOCCNc1nc(N2CCN(C(=O)CCCCCCCCCCNC(=O)Cn3cc(CCCCCN)nn3)CC2)nc(N2CCN(C(=O)CCCCCCCCCCNC(=O)[C@H]([C@@H](C)CC)n3cc(CCCCCN)nn3)CC2)n1	PfGluPho inh 66 (no result: M18AAP inhibitor)
COCC(C)N=C1NN=C(c2c[nH]c3ccccc23)CS1 (stereo unspecified)	none
COc1cc(CCC(=O)OCC(=O)Nc2cc(S(=O)(=O)N3CCOCC3)ccc2Cl)cc(OC)c1OC	none (no result: APOBEC3G inh, A3A deaminase, CR mimetic SO, M18AAP inhibitor)
O=C(CCNS(=O)(=O)c1ccc(Br)cc1)NNC(=O)C1COc2ccccc2O1 (stereo unspecified)	none (no result: M18AAP inhibitor)
Cc1nc(N)sc1-c1csc(Nc2cccc(C(=O)O)c2)n1	M18AAP inhibitor 29
CCOc1ccc(N2C(=O)c3cccnc3C2Nc2ccc(Cl)cc2)cc1 (stereo unspecified)	none
C(=N\n1cnnc1)/c1cccc(OCCOc2ccccc2)c1	none

High-throughput results: PubChem BioAssay, several laboratories
